# Reference: ChEMBL document CHEMBL1961873, “Compounds: GSK PKIS; Assays: Nanosyn kinase panel” (2012)
# What was measured:
# [1] = biological target: Sphingosine kinase 1 (Homo sapiens) (UniProt Q9NYA1); details: at 1 µM;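 note: mean SPHK1 inhibition value reported from the GSK PKIS kinase panel screen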
# [2] = biological target: T1, Sphingosine kinase 2 (Homo sapiens) (UniProt Q9NRA0); details: at 0.1 µM
# T1 sequence (whole entry): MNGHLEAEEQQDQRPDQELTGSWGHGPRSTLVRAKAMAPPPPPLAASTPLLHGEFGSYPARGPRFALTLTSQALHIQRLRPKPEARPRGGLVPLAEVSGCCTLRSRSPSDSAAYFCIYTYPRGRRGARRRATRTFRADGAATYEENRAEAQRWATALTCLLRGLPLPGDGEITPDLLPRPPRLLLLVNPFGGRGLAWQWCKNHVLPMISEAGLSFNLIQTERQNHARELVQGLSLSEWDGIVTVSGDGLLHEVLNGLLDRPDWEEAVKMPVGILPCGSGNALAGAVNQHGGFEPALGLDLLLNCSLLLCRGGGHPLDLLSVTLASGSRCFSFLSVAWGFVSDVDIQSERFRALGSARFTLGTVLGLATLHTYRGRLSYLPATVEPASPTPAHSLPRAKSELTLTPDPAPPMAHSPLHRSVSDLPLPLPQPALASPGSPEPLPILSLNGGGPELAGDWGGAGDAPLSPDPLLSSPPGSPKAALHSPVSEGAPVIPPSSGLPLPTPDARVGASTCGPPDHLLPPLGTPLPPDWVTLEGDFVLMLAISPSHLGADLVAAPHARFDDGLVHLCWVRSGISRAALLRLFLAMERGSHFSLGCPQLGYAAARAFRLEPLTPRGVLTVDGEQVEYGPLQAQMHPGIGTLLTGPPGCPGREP
# [3] = biological target: T1, Sphingosine kinase 2 (Homo sapiens); details: at 1 µM
# [4] = biological target: Casein kinase II subunit alpha (Homo sapiens) (UniProt P68400); details: at 0.1 µM
# [5] = biological target: Casein kinase II subunit alpha (Homo sapiens) (UniProt P68400); details: at 1 µM
# [6] = biological target: T2, Inhibitor of nuclear factor kappa-B kinase subunit alpha (Homo sapiens) (UniProt O15111); details: at 0.1 µM
# T2 sequence (whole entry): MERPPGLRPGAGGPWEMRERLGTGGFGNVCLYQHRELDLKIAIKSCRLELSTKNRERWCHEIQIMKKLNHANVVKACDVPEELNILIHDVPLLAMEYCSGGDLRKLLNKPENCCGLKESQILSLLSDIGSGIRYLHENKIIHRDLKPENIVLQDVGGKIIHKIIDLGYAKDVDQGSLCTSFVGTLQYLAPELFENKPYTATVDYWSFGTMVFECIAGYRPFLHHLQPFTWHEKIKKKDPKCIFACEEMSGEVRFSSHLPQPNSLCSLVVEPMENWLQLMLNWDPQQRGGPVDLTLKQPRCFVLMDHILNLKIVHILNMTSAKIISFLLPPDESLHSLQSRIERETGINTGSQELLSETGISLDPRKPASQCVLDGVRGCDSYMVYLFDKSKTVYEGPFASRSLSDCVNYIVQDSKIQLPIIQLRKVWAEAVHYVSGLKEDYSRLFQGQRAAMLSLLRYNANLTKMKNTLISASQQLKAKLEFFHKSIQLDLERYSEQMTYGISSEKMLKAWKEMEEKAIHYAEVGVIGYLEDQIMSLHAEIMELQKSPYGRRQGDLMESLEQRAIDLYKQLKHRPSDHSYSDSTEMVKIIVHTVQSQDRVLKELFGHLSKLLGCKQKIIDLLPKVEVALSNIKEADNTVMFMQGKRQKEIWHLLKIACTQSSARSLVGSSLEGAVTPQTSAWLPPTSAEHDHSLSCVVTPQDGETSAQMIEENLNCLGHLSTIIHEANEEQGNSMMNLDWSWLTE
# [7] = biological target: T2, Inhibitor of nuclear factor kappa-B kinase subunit alpha (Homo sapiens); details: at 1 µM
# [8] = biological target: T3, Inhibitor of nuclear factor kappa-B kinase subunit beta (Homo sapiens) (UniProt O14920); details: at 0.1 µM
# T3 sequence (whole entry): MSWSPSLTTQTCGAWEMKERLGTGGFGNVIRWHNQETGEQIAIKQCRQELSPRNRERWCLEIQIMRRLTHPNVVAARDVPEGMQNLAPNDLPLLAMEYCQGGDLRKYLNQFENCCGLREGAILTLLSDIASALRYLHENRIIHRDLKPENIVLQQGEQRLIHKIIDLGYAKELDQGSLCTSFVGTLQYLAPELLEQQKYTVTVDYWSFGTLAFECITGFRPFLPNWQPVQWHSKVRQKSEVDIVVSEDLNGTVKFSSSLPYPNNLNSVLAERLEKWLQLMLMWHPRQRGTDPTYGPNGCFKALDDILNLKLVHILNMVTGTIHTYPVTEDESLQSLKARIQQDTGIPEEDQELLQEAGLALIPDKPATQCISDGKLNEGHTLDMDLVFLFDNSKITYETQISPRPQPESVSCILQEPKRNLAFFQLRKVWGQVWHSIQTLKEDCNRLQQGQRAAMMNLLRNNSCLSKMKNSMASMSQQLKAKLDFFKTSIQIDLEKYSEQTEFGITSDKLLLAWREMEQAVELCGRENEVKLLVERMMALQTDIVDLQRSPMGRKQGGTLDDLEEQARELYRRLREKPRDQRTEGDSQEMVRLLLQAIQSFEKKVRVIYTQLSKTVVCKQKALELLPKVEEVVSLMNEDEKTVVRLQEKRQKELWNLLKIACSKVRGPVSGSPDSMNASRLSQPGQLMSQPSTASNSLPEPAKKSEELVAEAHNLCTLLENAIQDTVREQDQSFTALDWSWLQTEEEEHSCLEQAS
# [9] = biological target: T3, Inhibitor of nuclear factor kappa-B kinase subunit beta (Homo sapiens); details: at 1 µM
# [10] = biological target: T4, Inhibitor of nuclear factor kappa-B kinase subunit epsilon (Homo sapiens) (UniProt Q14164); details: at 0.1 µM
# T4 sequence (whole entry): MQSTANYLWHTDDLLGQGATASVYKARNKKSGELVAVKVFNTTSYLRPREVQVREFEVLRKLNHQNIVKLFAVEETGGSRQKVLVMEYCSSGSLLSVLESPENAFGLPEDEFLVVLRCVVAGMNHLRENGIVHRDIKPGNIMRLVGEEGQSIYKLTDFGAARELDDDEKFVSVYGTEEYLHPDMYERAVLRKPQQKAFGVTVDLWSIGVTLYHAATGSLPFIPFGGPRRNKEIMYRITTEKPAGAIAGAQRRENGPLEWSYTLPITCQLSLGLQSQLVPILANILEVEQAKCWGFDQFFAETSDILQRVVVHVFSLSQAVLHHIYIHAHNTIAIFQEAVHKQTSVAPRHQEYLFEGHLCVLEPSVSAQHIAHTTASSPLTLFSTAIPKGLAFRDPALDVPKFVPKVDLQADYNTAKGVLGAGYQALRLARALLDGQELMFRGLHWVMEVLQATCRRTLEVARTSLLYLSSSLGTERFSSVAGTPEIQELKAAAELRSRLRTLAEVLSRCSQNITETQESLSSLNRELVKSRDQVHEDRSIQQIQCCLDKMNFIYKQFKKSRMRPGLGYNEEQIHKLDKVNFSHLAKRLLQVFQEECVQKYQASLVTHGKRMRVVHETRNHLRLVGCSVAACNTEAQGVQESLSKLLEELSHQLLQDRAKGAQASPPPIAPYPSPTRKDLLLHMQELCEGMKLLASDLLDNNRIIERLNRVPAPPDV
# [11] = biological target: T4, Inhibitor of nuclear factor kappa-B kinase subunit epsilon (Homo sapiens); details: at 1 µM
# [12] = biological target: T5, Serine/threonine-protein kinase Nek1 (Homo sapiens) (UniProt Q96PY6); details: at 0.1 µM
# T5 sequence (whole entry): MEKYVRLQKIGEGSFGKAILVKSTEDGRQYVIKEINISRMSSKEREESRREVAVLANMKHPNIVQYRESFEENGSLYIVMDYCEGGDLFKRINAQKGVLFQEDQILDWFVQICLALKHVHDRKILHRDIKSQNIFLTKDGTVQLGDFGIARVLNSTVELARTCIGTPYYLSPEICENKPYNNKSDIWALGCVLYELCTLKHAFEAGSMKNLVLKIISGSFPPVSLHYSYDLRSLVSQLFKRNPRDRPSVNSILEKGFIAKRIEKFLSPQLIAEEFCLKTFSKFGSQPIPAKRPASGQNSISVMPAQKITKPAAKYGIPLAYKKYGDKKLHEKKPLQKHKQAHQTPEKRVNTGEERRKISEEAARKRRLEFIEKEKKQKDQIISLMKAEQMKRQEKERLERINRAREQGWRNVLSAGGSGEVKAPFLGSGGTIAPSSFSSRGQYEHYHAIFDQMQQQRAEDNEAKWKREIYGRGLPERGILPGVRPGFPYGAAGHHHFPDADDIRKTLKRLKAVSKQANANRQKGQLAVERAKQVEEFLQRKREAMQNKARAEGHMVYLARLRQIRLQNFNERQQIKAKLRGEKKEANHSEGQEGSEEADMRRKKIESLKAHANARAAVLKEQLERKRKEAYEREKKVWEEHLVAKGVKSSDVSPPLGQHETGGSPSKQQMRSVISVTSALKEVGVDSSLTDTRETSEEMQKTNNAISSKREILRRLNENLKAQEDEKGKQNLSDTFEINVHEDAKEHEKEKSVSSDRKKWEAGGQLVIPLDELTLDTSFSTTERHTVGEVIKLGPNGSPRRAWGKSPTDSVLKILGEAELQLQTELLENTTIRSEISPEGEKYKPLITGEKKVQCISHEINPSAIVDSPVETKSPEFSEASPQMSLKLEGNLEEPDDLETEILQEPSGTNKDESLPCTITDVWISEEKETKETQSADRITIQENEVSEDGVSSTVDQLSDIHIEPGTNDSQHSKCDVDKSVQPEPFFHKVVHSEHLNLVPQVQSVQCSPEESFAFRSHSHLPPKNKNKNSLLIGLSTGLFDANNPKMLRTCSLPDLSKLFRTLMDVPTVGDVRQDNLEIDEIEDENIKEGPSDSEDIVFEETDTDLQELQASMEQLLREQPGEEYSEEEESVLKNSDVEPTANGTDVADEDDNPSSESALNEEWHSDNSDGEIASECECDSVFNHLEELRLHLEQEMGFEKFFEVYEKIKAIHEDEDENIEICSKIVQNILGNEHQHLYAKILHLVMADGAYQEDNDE
# [13] = biological target: T5, Serine/threonine-protein kinase Nek1 (Homo sapiens); details: at 1 µM
# [14] = biological target: T6, Serine/threonine-protein kinase Nek2 (Homo sapiens) (UniProt P51955); details: at 0.1 µM
# T6 sequence (whole entry): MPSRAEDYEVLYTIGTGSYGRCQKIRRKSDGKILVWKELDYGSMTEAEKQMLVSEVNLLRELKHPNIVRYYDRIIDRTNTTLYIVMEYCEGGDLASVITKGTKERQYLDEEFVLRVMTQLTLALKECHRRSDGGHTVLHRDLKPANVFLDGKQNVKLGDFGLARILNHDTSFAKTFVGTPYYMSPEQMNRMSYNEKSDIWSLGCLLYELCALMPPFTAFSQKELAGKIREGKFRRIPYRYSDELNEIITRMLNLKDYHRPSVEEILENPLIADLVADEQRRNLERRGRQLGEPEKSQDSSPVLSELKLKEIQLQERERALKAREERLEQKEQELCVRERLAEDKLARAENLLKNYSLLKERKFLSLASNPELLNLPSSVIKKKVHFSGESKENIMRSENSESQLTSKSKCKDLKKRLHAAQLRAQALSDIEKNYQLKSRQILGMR
# [15] = biological target: T6, Serine/threonine-protein kinase Nek2 (Homo sapiens); details: at 1 µM
# [16] = biological target: Serine/threonine-protein kinase Nek6 (Homo sapiens) (UniProt Q9HC98); details: at 0.1 µM
# [17] = biological target: Serine/threonine-protein kinase Nek6 (Homo sapiens) (UniProt Q9HC98); details: at 1 µM
# [18] = biological target: Serine/threonine-protein kinase Nek7 (Homo sapiens) (UniProt Q8TDX7); details: at 0.1 µM
# [19] = biological target: Serine/threonine-protein kinase Nek7 (Homo sapiens) (UniProt Q8TDX7); details: at 1 µM
# [20] = biological target: T7, Serine/threonine-protein kinase Nek9 (Homo sapiens) (UniProt Q8TD19); details: at 0.1 µM;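 note: reported value is the mean percent inhibition of NEK9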
# T7 sequence (whole entry): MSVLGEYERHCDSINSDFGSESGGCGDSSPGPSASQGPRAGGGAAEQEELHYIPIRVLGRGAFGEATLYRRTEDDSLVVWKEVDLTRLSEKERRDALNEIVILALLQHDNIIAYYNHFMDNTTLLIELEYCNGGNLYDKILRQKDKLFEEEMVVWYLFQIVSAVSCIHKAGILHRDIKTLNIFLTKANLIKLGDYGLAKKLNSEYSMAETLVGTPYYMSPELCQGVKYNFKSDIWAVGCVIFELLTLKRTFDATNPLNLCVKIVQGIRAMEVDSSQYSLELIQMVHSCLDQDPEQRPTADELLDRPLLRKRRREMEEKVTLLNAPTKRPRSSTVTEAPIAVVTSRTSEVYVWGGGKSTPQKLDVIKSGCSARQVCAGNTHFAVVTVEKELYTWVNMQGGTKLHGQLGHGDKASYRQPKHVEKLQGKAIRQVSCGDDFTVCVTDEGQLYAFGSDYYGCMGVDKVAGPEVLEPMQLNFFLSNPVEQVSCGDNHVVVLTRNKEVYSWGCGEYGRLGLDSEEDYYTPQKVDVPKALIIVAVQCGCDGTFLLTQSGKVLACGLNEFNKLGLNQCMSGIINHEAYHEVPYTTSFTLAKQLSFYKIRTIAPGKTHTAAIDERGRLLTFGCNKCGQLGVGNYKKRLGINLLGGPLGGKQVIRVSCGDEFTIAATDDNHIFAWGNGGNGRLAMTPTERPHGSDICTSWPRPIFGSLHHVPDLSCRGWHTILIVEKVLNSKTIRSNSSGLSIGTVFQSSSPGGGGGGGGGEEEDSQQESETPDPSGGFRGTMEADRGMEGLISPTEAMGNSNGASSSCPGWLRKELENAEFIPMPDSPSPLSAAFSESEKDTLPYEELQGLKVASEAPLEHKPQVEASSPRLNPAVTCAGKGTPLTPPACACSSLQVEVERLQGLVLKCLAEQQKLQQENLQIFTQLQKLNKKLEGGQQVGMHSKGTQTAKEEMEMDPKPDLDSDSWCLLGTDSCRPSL
# Sequence of Serine/threonine-protein kinase Nek6 (Homo sapiens) (Q9HC98 whole entry): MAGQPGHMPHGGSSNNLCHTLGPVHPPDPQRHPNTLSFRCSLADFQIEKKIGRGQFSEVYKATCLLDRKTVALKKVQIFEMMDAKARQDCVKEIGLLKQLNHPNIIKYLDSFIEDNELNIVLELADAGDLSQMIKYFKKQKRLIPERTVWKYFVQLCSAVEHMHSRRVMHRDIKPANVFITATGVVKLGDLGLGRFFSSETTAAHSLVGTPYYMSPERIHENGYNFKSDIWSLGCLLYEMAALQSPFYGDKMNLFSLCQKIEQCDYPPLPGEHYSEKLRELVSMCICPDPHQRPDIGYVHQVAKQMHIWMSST
# Sequence of Serine/threonine-protein kinase Nek7 (Homo sapiens) (Q8TDX7 whole entry, looked up): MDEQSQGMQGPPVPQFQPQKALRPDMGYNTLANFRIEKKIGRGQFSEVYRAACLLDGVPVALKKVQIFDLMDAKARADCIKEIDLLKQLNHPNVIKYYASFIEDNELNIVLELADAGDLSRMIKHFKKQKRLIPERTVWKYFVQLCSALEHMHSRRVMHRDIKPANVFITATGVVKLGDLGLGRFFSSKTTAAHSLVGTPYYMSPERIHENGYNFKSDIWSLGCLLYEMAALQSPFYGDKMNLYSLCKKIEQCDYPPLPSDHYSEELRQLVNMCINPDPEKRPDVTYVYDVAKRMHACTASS
# Sequence of Casein kinase II subunit alpha (Homo sapiens) (P68400 whole entry, looked up): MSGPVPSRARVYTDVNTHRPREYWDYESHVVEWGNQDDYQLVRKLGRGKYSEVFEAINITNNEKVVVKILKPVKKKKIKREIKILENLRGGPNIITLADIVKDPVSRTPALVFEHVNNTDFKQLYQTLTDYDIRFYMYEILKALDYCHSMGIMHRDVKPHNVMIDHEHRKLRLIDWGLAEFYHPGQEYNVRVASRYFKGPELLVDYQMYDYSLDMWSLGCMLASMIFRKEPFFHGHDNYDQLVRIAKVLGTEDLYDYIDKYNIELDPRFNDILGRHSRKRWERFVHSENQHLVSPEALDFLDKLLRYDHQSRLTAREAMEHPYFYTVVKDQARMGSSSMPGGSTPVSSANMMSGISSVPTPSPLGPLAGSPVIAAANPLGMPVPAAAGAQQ
# Sequence of Sphingosine kinase 1 (Homo sapiens) (Q9NYA1 whole entry): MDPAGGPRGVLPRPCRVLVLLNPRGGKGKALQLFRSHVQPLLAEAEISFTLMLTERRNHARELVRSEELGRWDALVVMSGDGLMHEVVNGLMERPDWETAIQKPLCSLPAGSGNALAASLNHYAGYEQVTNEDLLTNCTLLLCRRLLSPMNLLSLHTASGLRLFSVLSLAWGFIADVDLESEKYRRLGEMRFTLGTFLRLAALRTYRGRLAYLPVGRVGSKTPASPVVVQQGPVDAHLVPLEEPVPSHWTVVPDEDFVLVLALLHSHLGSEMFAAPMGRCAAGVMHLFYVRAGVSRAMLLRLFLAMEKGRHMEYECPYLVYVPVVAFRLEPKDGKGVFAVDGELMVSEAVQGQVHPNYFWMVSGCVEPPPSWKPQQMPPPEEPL
structure (smiles),measurement,setting,value
COc1cc(Nc2ncc3c(C)nc(-c4cccc(Oc5ccccc5)c4)n3n2)cc(OC)c1OC,inhibition,[1],-0.76%
same,inhibition,[2],0.82%
same,inhibition,[3],0%
same,inhibition,[4],0.59%
same,inhibition,[5],12.7%
same,inhibition,[6],2.21%
same,inhibition,[7],-5.5%
same,inhibition,[8],1.1%
same,inhibition,[9],0.16%
same,inhibition,[10],2.97%
same,inhibition,[11],21.3%
same,inhibition,[12],2.64%
same,inhibition,[13],11.3%
same,inhibition,[14],7.11%
same,inhibition,[15],31.6%
same,inhibition,[16],2.7%
same,inhibition,[17],-0.99%
same,inhibition,[18],4.1%
same,inhibition,[19],1.98%
same,inhibition,[20],29%
